IMPase inh = IMPase inhibition in cells. inhibition (IP1 accumulation), % at 46.1 µM. CHO-M1 cells, IP1 accumulation, HTRF TR-FRET ratio. AID 901. 120,000 tested, under 10 active; active = well fitted curve in the direction sought with a large enough effect in the signal ratio, not every such curve was filed as active; inconclusive = small, poorly fitted or top-dose-only effect, or a change in a side signal; inactive = no such curve, though single readings can be large or run the other way; the % refers to the signal ratio;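 also: cells stimulated with carbachol in lithium chloride buffer; plate controls were DMSO basal wells for no effect and reference inhibitor wells for full effect; higher means more IMPase inhibition seen as more IP1 and lower FRET ratio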
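The IP-One HTRF competitive assay in carbachol-stimulated CHO-M1 cells quantifies cellular IP1. Compounds spanned up to 46 uM final, and activity is expressed as AC50 from concentration-response fits of the ratio and donor data.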
PNC assembly inh = blocks assembly of the perinucleolar compartment | AID 2417 | PC3M PTB-GFP, PNC prevalence imaging, 16 h; hits give low values | activity change (PNC), negative = inhibition, % at 10 µM | 140,000 compounds, 3.1% hits;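 active = readout at or below -70, meaning at least 70% loss of cells showing the perinucleolar compartment, a nuclear body marking cancer cells; inconclusive = readout between -30 and a set limit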;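 also: plate controls were DMSO wells for no effect and camptothecin positive control wells for full effect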
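Read-out is percentage of cells bearing a perinucleolar compartment, from automated 20x imaging of fixed, Hoechst-stained PC3M PTB-GFP cells. Cells were seeded 4 h, then exposed 16 h to compound (23 nl of library stock) in duplicate plates.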
12-hLO inh = 12-hLO (ALOX12) enzyme inhibition; P18054; purified 12-hLO, xylenol orange hydroperoxide absorbance; 150,000 compounds, 0.12% hits; Potency, µM (doses to about 57.1 µM), for inactives: at the top dose activity change, negative = inhibition, most hits filed as inhibitors; AID 1452; also: potency is read from the fitted curve at half-maximal effect; nearly all actives have a fitted effect of over 55% in size
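150 nM 12hLO, 25 mM Hepes pH 7.0 + 0.01% Triton X-100; cpd preinc 15 min RT; 40 uM arachidonic acid, 30 min RT; Fe-XO 30 min; A573/A405 ratio as read-out.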
IMPase Li cell = cell-permeable IMPase inhibitors with lithium potentiation. CHO-M1 cells, IP1 TR-FRET (IP-One), carbachol + lithium. Potency, µM (top dose mostly 59.4 µM), without a hit: at the top dose activity, negative = IMPase inhibition, hits mostly inhibitors. 210,000 compounds, 0.35% hits;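 also: IP1 builds up when IMPase is blocked and the TR-FRET signal falls; potency is read from the fitted curve at half-maximal effect; plate controls were basal vehicle for no effect and high inhibitor control for full effect; nearly all actives have a fitted effect of over 50% in size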
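Readout is a homogeneous TR-FRET IP1 immunoassay (Ex 320, Em 665 and 620), where raised cytosolic IP1 lowers signal. Cells were CHO-M1 treated 30 min at 37C with test compounds plus a little lithium; AC50 values came from Hill-equation fitting.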
ALDH1A1 inh = inhibitors of human aldehyde dehydrogenase 1A1 | Purified ALDH1A1, NADH fluorescence, propionaldehyde substrate | Potency, µM (titrated, usually from 75.3 µM), inactives show at the top dose activity, negative = inhibition, actives largely listed as inhibitors | AID 1030 | 220,000 compounds, 7.3% hits; active = well fitted inhibition curve with a large enough effect, not every such curve was filed as active; inconclusive = small, poorly fitted or top-dose-only effect, or another doubt; inactive = no such curve, though single readings can be large or run the other way;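 also: potency is read from the fitted curve at half-maximal effect; plate controls were no enzyme wells and a reference inhibitor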
Target sequence (P00352 whole entry, looked up): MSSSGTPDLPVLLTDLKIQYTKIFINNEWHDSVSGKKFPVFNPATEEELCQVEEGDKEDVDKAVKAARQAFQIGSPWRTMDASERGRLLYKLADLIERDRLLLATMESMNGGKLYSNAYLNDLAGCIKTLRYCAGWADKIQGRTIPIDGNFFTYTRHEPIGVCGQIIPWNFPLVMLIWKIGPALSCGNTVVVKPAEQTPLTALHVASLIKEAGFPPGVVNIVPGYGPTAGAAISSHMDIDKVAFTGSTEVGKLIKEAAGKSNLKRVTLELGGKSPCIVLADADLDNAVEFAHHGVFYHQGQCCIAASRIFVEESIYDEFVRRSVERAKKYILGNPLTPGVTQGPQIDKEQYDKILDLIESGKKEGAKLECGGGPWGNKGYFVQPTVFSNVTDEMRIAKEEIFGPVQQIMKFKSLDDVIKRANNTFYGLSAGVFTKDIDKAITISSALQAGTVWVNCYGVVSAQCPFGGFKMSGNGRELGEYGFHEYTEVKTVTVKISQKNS
HPGD inh = inhibitors of human 15-hydroxyprostaglandin dehydrogenase (HPGD) | 150,000 compounds, 4.3% hits | purified HPGD, NADH fluorescence kinetic, PGE2 substrate | P15428 | Potency, µM, for inactives: top-dose activity change, negative = inhibition, usual class: inhibitors; active = well fitted inhibition curve with a large enough effect, not every such curve was filed as active; inconclusive = small, poorly fitted or top-dose-only effect, or another doubt; inactive = no such curve, though single readings can be large or run the other way; also: potency is read from the fitted curve at half-maximal effect
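NADH formation kinetics: reaction with 30 uM PGE2 and 1 mM NAD+ (final), 20 nM enzyme, Tris-HCl pH 8 with Tween 20, after 15 min compound preincubation at room temperature. Fluorescence change, last versus first of five reads.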
An asterisk follows results filed as active; ? = inconclusive; nt = no result shown; [ ] = dose if it differs, or a comment. An excerpt weighted towards active compounds, which were near 11% of everything screened. Unless noted, calls follow the shape of the dose curve; as a rule, active = well fitted curve in the direction sought with a large enough effect; inconclusive = small, poorly fitted or top-dose-only effect, or another doubt; inactive = no such curve, though single readings can be large; an effect the other way counts as inactive or inconclusive. Unless noted, % is scaled to controls: 0 for no effect and ±100 for the full control effect.

SMILES	IMPase inh	PNC assembly inh	12-hLO inh	IMPase Li cell	ALDH1A1 inh	HPGD inh
O=C1NC(c2ccc(-c3ccccc3[N+](=O)[O-])o2)C(C(=O)c2ccc(F)cc2)C(O)(C(F)(F)F)N1 (centres undefined)	-4	-22	-1%	-3%	?	-3%
CC(=O)c1ccccc1OCC(O)Cn1c(CO)nc2ccccc21 (centres undefined)	-3	nt	nt	nt	nt	nt
Clc1ccccc1-c1nc(-c2ccccc2)n[nH]1	9	?	0%	4%[38.3 µM]	12%	25µM*
CC(=O)N1CCC2(CCN(Cc3ccncc3)CC2)CC1	nt	nt	-1%	-11%	-3%	-5%
O=C(c1ccc2nc(N3CCOCC3)sc2c1)N1CCCC1	-8	0	-4%	14%[38.3 µM]	5%	14µM*
Cc1ccc(C2CC(=O)Nc3cc4c(cc32)OCCO4)cc1Br (centres undefined)	10	nt	nt	nt	nt	nt
COc1c(-c2coc3cc4c(cc3c2=O)CC(OC(C)=O)C(C)(C)O4)ccc2c1C=CC(C)(C)O2 (centres undefined)	nt	nt	-3%	27%	-4%	-8%
CCCN1C=CC(=C2C(=O)c3ccccc3C2=O)C=C1	10	-9	-6%	31%[38.3 µM]	14µM*	-16%
Cc1ccc(NC(=O)CN2C(=S)NC(C)(C)CC2C)cc1Cl (centres undefined)	nt	nt	nt	-1%	?	nt
COc1cc(N2C(=O)C=CC2=O)c(OC)cc1Cl	nt	nt	nt	nt	8.9µM*	nt
Cc1nc2cncnc2n(Cc2ccccc2Cl)c1=O	nt	nt	nt	-21%	?	nt
C=CCn1c(-c2cc(OC)cc(OC)c2)n[nH]c1=S	-6	-28	-4%	-7%[38.3 µM]	22µM*	-28%
Cn1cnnc1SC1CCCCC1NS(=O)(=O)c1ccccc1 (centres undefined)	-2	?	-5%	-10%[38.3 µM]	7.9µM*	-3%
Nc1cc(N)cc(-c2nc3ccccc3[nH]2)c1	2	20	-1%	6%	?	?
C=CCn1c(Sc2ncc([N+](=O)[O-])s2)n[nH]c1=O	nt	nt	nt	nt	2µM*	nt
COC(=O)c1ccccc1NC(=O)CSc1nnc(Cc2ccc(Cl)cc2)o1	13	?	-1%	21%[38.3 µM]	20µM*	28µM*
CC(C)C[C@@H](CC(=O)N[C@@H](CCCN)CC(=O)N[C@@H]1CCCC[C@H]1C(=O)N[C@H](CC(=O)N[C@@H](CCC(=O)O)CC(=O)O)CC(C)C)NC(=O)[C@@H]1CNCC[C@H]1N	nt	nt	-2%	24%	?	-8%
Cc1ccccc1-n1c(C)nnc1SCC(=O)N1CCc2ccccc2C1	nt	-107*	-2%	6%	-6%	-30%
CCCCC(CC)CNC(=O)c1ncn[nH]1 (centres undefined)	nt	nt	nt	1%	7%	nt
S=C(Cc1cccnc1)N1CCOCC1	nt	-14	-1%	-6%	13µM*	22µM*
Cc1ccc(NC(=O)CSc2nnc(-c3ccncc3)o2)cc1C	nt	nt	nt	3%	?	nt
O=C(O)CCN1C(=O)/C(=C/c2ccc(-c3nc4ccccc4s3)o2)SC1=S	5	-14	-8%	3%[38.3 µM]	3.5µM*	13µM*
Clc1ccc(CSc2nnc(-c3cccnc3)n2Cc2ccco2)c(Cl)c1	1[9.22 µM]	11	?	1%[38.3 µM]	4.5µM*	14µM*
COc1cccc(N2C(=O)CC(N3CCC(C(N)=O)(N4CCCCC4)CC3)C2=O)c1 (centres undefined)	9	17	1%	-5%	10µM*	-18%
Cc1ncc(COP(=O)(O)O)c(C)c1O	nt	nt	-3%[11.4 µM]	-3%	3%[13.5 µM]	1%
CCN(c1ccc(NC(=O)COC(=O)CCc2cc(OC)c(OC)c(OC)c2)cc1)C(C)C	nt	nt	nt	12%	18µM*	nt

Screening data as filed in PubChem.
